Results as given in the supplement of paper PMC6555819.

Each sequence was assayed on RARa homodimer (NR concentration 270 nM) (assay: PBM binding z-score (relative to random genomic background probes); higher = stronger binding; sequences stand for … in GC…GCGATTGACAGCGTAGAATGAAGG).
In short: (§1)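 Probes were double-stranded and carried 34-nt variable regions with direct-repeat seeds, single-nucleotide variants, half-site ablations and random human genomic background sequences, printed on custom Agilent 4×180K protein-binding microarrays. Arrays were incubated 1 h with ligand-free nuclear receptor dimers in PBS pH 7.4, 2% milk, 0.02% Triton X-100, 1 mM DTT, 0.2 mg/mL BSA and 0.4 mg/ml salmon testes DNA. Antibodies against each partner (one per run) detected binding, and scanned fluorescence was regression-normalized. Binding z-scores use the random background probes as reference.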
In the case of TATACAGGGTCAAAGGCCACAGTACGAATGTCGA, the PBM binding z-score is reported as 1.53.
Work on GATACAGGGTCAGCTAGAGCCCAGAGTATGGAAA yielded a PBM binding z-score of -0.316.
In the case of TATACAGGGACAAAGGCCAGAGTACGAATGTCGA, the PBM binding z-score is reported as 0.492.
With TCGAGTAGGTTAGGGGCATTGAGAATGGCGTCGA the PBM binding z-score was -0.562.
In the case of CCTCGGAGGACAGAAGGTCAGAGCTGTCCGCTTT, the PBM binding z-score is reported as 0.441.
For CGTCCAAGGTCATAGGAGGTCCGTGAAGACAGAT, the PBM binding z-score was 1.62.
AGTCAAAGTCCACTAGGTAACGTAAGATTCAGCT showed a PBM binding z-score of 0.764.
With CCTTACGGGTCACGAGGTTATAGAACGACGAGCG the PBM binding z-score was 0.736.
With TGAATGAGGTTATAAGAACAGGGAACGTTGCAAA the PBM binding z-score was -0.0801.
In the case of CGAACTACGTCATTGACAGGACAGTGAATAGTAA, the PBM binding z-score is reported as 0.592.
With ATACCAAGGTGATCGTGAGGTGGTTGATACTAAC the PBM binding z-score was 0.144.
With TCTAGTTGCTCACGGAGGTCACACACGACGGGTA the PBM binding z-score was 0.559.
CCTCGGGGGACAACAGGAGGTCAGAGCTGCCAGA showed a PBM binding z-score of 0.259.
With CTCGAAAGGTCGGTTGAGGTGAGTATTCGGATAA the PBM binding z-score was 0.255.
TAGCCTAGGTCATATCGGGCCAGTATACGCTATA gave a PBM binding z-score of -0.618.
Sequence AGAACGAGGGCACGCTGAGTTGTTAGCAGAGTAG has a PBM binding z-score of -0.521.
Work on ACAGACTGGTGATGAAGGTAACTCAGGCTATCAT yielded a PBM binding z-score of 0.115.
Work on CTCGAAAGGTCGTGCTCAGGTGAGTCTACCAAAC yielded a PBM binding z-score of -0.14.
Sequence AGAACGAGGGCACGCTGAGTTGACAGCAGAGTAG has a PBM binding z-score of -0.654.
ACTAGCAAGCCAAGTTTGGGTCACTCAAACAAAG gave a PBM binding z-score of -0.901.
With CCTTACGGCTCAAGGTTATAGCACGGGTGGTACG the PBM binding z-score was 0.282.
In the case of CCTATTAGTTGACCATAAGGGCTACCGAAGCTCG, the PBM binding z-score is reported as 1.97.
With CGAACTAGGTCAAGGAAAGTGAATCTCCGCACGC the PBM binding z-score was 0.0155.
TGTCAAAGTTCAAAGGTAACGTAAGTATCCACAC was tested, and the PBM binding z-score was 0.967.
Work on GCTGCTAGGTCAACTGATGGTCAGCCAAAGCTCG yielded a PBM binding z-score of -0.0572.
Work on CATGCAGGGTCAGCTAGGCCAGAGTAGGGACGGC yielded a PBM binding z-score of -0.247.
Work on TCATGTAGATCAACAGGAGGTTAAGAAAGATCGA yielded a PBM binding z-score of 0.399.
Work on TTACCAAGGAGAAAGGTCGTTGATGCACGCCTTG yielded a PBM binding z-score of -0.114.
AGTTAAAGTTCATCTAGGTAACGTAAGATATGCT gave a PBM binding z-score of 2.39.
In the case of CGAACTAGGTCATTGACAGGCCAGTGAATAGTAA, the PBM binding z-score is reported as -0.0851.
For GCTGCTAGGTCAACTGATGGTCAGGTAAAGCTCG, the PBM binding z-score was 0.327.
Work on TCTAGCAGGCCAGAGGGTCACACAAGAGGTACGG yielded a PBM binding z-score of 0.0542.
ATATGTCGGTTAGCTGGGGTCATTCAGACTAGGC showed a PBM binding z-score of 0.853.
With TCATATAGGTAATTCAGGTGAAAGTCGGCATCTA the PBM binding z-score was 1.6.
CCTCGAAGGACAGAAGGTCAGAGCTGTCCGCTTT showed a PBM binding z-score of 0.748.
For TGAATGATGTTAAAGATCAGGGAACGTGGCGTCG, the PBM binding z-score was 0.502.
TCCTATAGGTAATACAGGTGAAAGTCGGCATCTA gave a PBM binding z-score of 0.724.
ACTAGCAGGCCAAGTTGGGGTCACTCAAACAAAG gave a PBM binding z-score of -0.0777.
CGTCCAAGGTCATAGGAGGGCAGTGAAGACAGAT gave a PBM binding z-score of 0.613.
With ATCTAAAGGTCGACGAGGTGAGTATACACCGTTT the PBM binding z-score was 1.29.

What follows are sequences tested on RARb:RXRa (NR concentration 270 nM, RXRa partner concentration 90 nM) in the same assay as above.
In short: as §1
For TATACAGGGTCAAAGGCCACAGTACGAATGTCGA, the PBM binding z-score was 4.45.
In the case of GATACAGGGTCAGCTAGAGCCCAGAGTATGGAAA, the PBM binding z-score is reported as 3.81.
TATACAGGGACAAAGGCCAGAGTACGAATGTCGA gave a PBM binding z-score of 1.54.
With TCGAGTAGGTTAGGGGCATTGAGAATGGCGTCGA the PBM binding z-score was 1.03.
CCTCGGAGGACAGAAGGTCAGAGCTGTCCGCTTT gave a PBM binding z-score of 2.89.
In the case of CGTCCAAGGTCATAGGAGGTCCGTGAAGACAGAT, the PBM binding z-score is reported as 5.04.
With AGTCAAAGTCCACTAGGTAACGTAAGATTCAGCT the PBM binding z-score was 1.44.
With CCTTACGGGTCACGAGGTTATAGAACGACGAGCG the PBM binding z-score was 4.73.
For TGAATGAGGTTATAAGAACAGGGAACGTTGCAAA, the PBM binding z-score was 1.11.
For CGAACTACGTCATTGACAGGACAGTGAATAGTAA, the PBM binding z-score was -0.0589.
Work on ATACCAAGGTGATCGTGAGGTGGTTGATACTAAC yielded a PBM binding z-score of 0.774.
In the case of TCTAGTTGCTCACGGAGGTCACACACGACGGGTA, the PBM binding z-score is reported as 3.25.
For CCTCGGGGGACAACAGGAGGTCAGAGCTGCCAGA, the PBM binding z-score was 3.16.
CTCGAAAGGTCGGTTGAGGTGAGTATTCGGATAA showed a PBM binding z-score of 3.25.
For TAGCCTAGGTCATATCGGGCCAGTATACGCTATA, the PBM binding z-score was 3.37.
For AGAACGAGGGCACGCTGAGTTGTTAGCAGAGTAG, the PBM binding z-score was 2.62.
ACAGACTGGTGATGAAGGTAACTCAGGCTATCAT was tested, and the PBM binding z-score was -0.396.
Work on CTCGAAAGGTCGTGCTCAGGTGAGTCTACCAAAC yielded a PBM binding z-score of 3.86.
For AGAACGAGGGCACGCTGAGTTGACAGCAGAGTAG, the PBM binding z-score was 2.57.
For ACTAGCAAGCCAAGTTTGGGTCACTCAAACAAAG, the PBM binding z-score was 0.801.
CCTTACGGCTCAAGGTTATAGCACGGGTGGTACG was tested, and the PBM binding z-score was 0.562.
With CCTATTAGTTGACCATAAGGGCTACCGAAGCTCG the PBM binding z-score was 0.623.
CGAACTAGGTCAAGGAAAGTGAATCTCCGCACGC showed a PBM binding z-score of 3.9.
With TGTCAAAGTTCAAAGGTAACGTAAGTATCCACAC the PBM binding z-score was 5.11.
With GCTGCTAGGTCAACTGATGGTCAGCCAAAGCTCG the PBM binding z-score was 4.27.
CATGCAGGGTCAGCTAGGCCAGAGTAGGGACGGC showed a PBM binding z-score of 4.14.
Sequence TCATGTAGATCAACAGGAGGTTAAGAAAGATCGA has a PBM binding z-score of 0.499.
TTACCAAGGAGAAAGGTCGTTGATGCACGCCTTG was tested, and the PBM binding z-score was 1.5.
For AGTTAAAGTTCATCTAGGTAACGTAAGATATGCT, the PBM binding z-score was 4.79.
In the case of CGAACTAGGTCATTGACAGGCCAGTGAATAGTAA, the PBM binding z-score is reported as 3.64.
GCTGCTAGGTCAACTGATGGTCAGGTAAAGCTCG gave a PBM binding z-score of 4.45.
With TCTAGCAGGCCAGAGGGTCACACAAGAGGTACGG the PBM binding z-score was 2.62.
With ATATGTCGGTTAGCTGGGGTCATTCAGACTAGGC the PBM binding z-score was 2.62.
TCATATAGGTAATTCAGGTGAAAGTCGGCATCTA showed a PBM binding z-score of 0.546.
CCTCGAAGGACAGAAGGTCAGAGCTGTCCGCTTT showed a PBM binding z-score of 3.06.
Sequence TGAATGATGTTAAAGATCAGGGAACGTGGCGTCG has a PBM binding z-score of -0.0162.
TCCTATAGGTAATACAGGTGAAAGTCGGCATCTA gave a PBM binding z-score of 0.581.
With ACTAGCAGGCCAAGTTGGGGTCACTCAAACAAAG the PBM binding z-score was 3.14.
Work on CGTCCAAGGTCATAGGAGGGCAGTGAAGACAGAT yielded a PBM binding z-score of 5.06.
ATCTAAAGGTCGACGAGGTGAGTATACACCGTTT showed a PBM binding z-score of 3.91.
